Assay outcomes deposited in PubChem BioAssay by several laboratories.
A selection: hits, their analogues and other compounds. The true share with any hit is near 3.9%.
UBC9 SUMO inh: SUMOylation inhibition | P63279 | HTRF SUMOylation assay, SAE1/SAE2 + UBC9, in vitro | inhibition, % at 35 µM | hit rate 0.36% among 290,000; in the data active = inhibition above about 50%, passing the limit was not always enough
Target sequence (P63279 whole entry, looked up): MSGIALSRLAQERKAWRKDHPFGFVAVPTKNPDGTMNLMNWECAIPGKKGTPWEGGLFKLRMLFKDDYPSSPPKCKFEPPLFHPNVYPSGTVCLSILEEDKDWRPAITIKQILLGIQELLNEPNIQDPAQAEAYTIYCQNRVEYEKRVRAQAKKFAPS
NTR1 agonist: agonists of human neurotensin receptor NTR1; NTR1-U2OS beta-arrestin-GFP spot imaging, agonist mode; activation, % at 20 µM; AID 493036; P30989; hit rate 0.17% among 330,000;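 active = activation at or above 40% of the spot to cytoplasm intensity ratio, with at least 20 cells analyzed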;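 also: 0% = DMSO without peptide and 100% = 100 nM NTR1 peptide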
H9c2 protect: modulators protecting cardiomyocytes from myocardial damage. H9c2 cardiomyocytes, H2O2 injury protection, ATPLite, 2 h. protection from H2O2 cell death, % at 20 µM. hit rate 0.63% among 360,000. AID 588492;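 active = compounds giving at least 50% protection of heart cells from peroxide-induced death in the single-dose screen, raw or plate-pattern-corrected value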;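 also: 0% = DMSO wells with peroxide and 100% = DMSO wells without peroxide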
ALR H2O2 inh: blocks human ALR sulfhydryl oxidase activity; inhibition, % (test concentration not listed); purified ALR, DTT oxidation, H2O2 HRP-luminol luminescence; AID 485317; hit rate 3.8% among 290,000;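 active = mean replicate inhibition above about 79%, with every replicate also reaching it, limit read from the data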
Target sequence (P55789 whole entry, looked up): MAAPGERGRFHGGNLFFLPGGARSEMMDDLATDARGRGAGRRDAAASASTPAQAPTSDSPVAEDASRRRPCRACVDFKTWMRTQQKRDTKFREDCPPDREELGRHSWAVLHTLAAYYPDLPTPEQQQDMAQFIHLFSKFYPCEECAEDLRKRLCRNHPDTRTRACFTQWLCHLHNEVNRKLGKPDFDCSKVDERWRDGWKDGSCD
Starred values were filed as active, the others as inactive; . = no result given.

SMILES | UBC9 SUMO inh | NTR1 agonist | H9c2 protect | ALR H2O2 inh
Cn1ccnc1SCC(=O)c1cc2ccccc2o1 | 12.7 | 0.9 | 0.4 | -1.6
CN(C[C@H](Cc1ccccc1)N(CCN(CCc1ccccc1)N=O)N=O)N=O | 9.0 | 1.3 | 0.6 | -3.1
Cc1cc(-c2csc3nc[nH]c(=S)c23)cc(C)c1C | 0.1 | 18.0 | 61.0* | 97.3*
COc1cc(CN=Cc2c(O)n(Cc3ccccc3)c(=S)[nH]c2=O)cc(OC)c1 | 13.4 | -1.1 | -6.1 | -9.6
O=S(=O)(Nc1ccc(O)c(NS(=O)(=O)c2ccccc2)c1)c1ccccc1 | -8.7 | 0.3 | -6.7 | 86.7*
O=c1c(O[C@@H]2O[C@H](CO)[C@H](O)[C@H](O)[C@H]2O)c(-c2ccc(O)c(O)c2)oc2cc(O)cc(O)c12 | 1.5 | . | . | .
Nn1c(SCC(=O)Nc2ccc(N3CCOCC3)cc2)nnc1-c1cccc(F)c1 | . | 0.8 | 1.7 | 98.7*
COc1ccc(CNC(=O)CCSCc2ccccc2Cl)c(OC)c1 | -15.2 | -1.2 | -3.7 | -18.7
CC(=O)c1c(C)cc(C)c(CSc2nnc(-c3ccco3)o2)c1C | -6.2 | 8.0 | -0.3 | 90.0*
O=C(CSc1nc(=O)n(CCCN2CCOCC2)c2c1CCCC2)Nc1ccc(F)c(F)c1 | . | 0.5 | 1.4 | 10.0
Cc1ccc(OC(=O)COc2ccccc2)c(-n2nc3ccccc3n2)c1 | -30.7 | -2.2 | -10.3 | 2.0
O=C(N/N=C/c1ccc2c(c1)OCO2)C(=O)Nc1cccc(Cl)c1 | 6.0 | -0.1 | -1.6 | .
NC(=O)CSc1ncc(-c2ccccc2)[nH]1 | 15.7 | 0.3 | 3.4 | 18.2
Cc1ccc(C(=O)N2CCCC(Nc3ccc(F)cc3)C2)cc1C (stereo not given) | 24.8 | 0.3 | -6.6 | 98.7*
COc1cc(/C=N/N=C(\N)c2nonc2N)ccc1O | 13.4 | 1.0 | -3.7 | 99.1*
O=C(Nc1nc(-c2ccccn2)cs1)c1ccc(S(=O)(=O)N2CCCCC2)cc1 | -127.3 | 12.5 | . | -0.4
O=C(O)CCN1C(=O)CC(N2C(=O)/C(=C/c3ccc(Cl)cc3)SC2=S)C1=O (stereo not given) | 1.6 | 2.8 | 5.6 | 98.4*
O=[N+]([O-])c1ccccc1/C=N/n1c(C(F)(F)F)n[nH]c1=S | 7.9 | 0.9 | -7.4 | 94.9*
COCCOC1CCN(C(=O)C2CCC(=O)N(CCc3cccc(F)c3)C2)CC1 (stereo not given) | 12.6 | 0.2 | -0.4 | 2.6
COc1ccc(OC)c(NC(=O)CSc2nn3c(=O)c(C)nnc3s2)c1 | -4.6 | -0.3 | 7.8 | 85.6*
CC(=O)Nc1ccc(Nc2nc(-c3sc(NC(C)=O)nc3C)cs2)cc1 | -9.5 | 0.2 | 57.2* | 34.4
COc1ccc(CNC(=O)CSc2nnc(-c3ccc(NC(C)=O)cc3)n2C)cc1 | 16.1 | -1.7 | 11.1 | -11.4
Cc1ccc2c(c1)c1c3n2CCN(CCC#N)C3CCC1 (stereo not given) | . | . | -2.0 | .
CCOc1ccc(CCNC(=O)C2CC(=O)N(Cc3ccc(C)cc3)C2)cc1OCC (stereo not given) | . | -1.0 | -3.1 | -6.9
COc1ccc(NC(=O)C(OC(=O)c2ccc([N+](=O)[O-])o2)c2ccccc2)cc1Cl (stereo not given) | -5.4 | 1.4 | 52.4* | -13.0
SMILES | UBC9 SUMO inh | NTR1 agonist | H9c2 protect | ALR H2O2 inh
CC(OC(=O)Cc1n[nH]c(=O)c2ccccc12)C(=O)Nc1cc(Cl)cc(Cl)c1 (stereo not given) | . | 2.4 | 56.5* | .
Oc1ccc(/C=N/Nc2ncnc3c2ncn3Cc2ccccc2)cc1O | -28.0 | -1.2 | 38.5 | 96.0*
CC1(C)CC(NCCN2CCN(C3=CC(=C(C#N)C#N)CC(C)(C)C3)CC2)=CC(=C(C#N)C#N)C1 | -9.6 | 1.4 | 56.1* | .
O=C(CSc1c[nH]c2ccccc12)NCc1ccc2c(c1)OCO2 | 15.0 | -1.0 | -10.9 | 98.3*
Cc1cccc(NS(=O)(=O)c2ccc(C(=O)NCCCN3CCCC3=O)cc2)c1C | . | 1.1 | -5.1 | -3.1
COc1ccc(COc2cc(-c3cccc(OC)c3)nc3ccc(NC(=O)c4cccnc4)cc23)cc1 | -9.6 | 6.1 | 91.2* | -11.4
COc1ccc(C(c2c(O)nc(SC)n(C)c2=O)c2c(O)nc(SC)n(C)c2=O)cc1O | -7.0 | -1.6 | 1.8 | 58.0
CC(=O)Nc1ccc(N=Nc2ccc(O)cc2)cc1 | 17.4 | 0.6 | -11.4 | 99.5*
Cn1c(=O)c2c(nc(N/N=C/c3ccncc3)n2Cc2ccccc2)n(C)c1=O | 8.3 | 0.1 | 4.7 | 97.1*
Nc1nnc(-c2ccc([N+](=O)[O-])o2)s1 | . | . | -1.7 | .
C=CCn1c(N)cc(=O)nc1SCC(=O)Nc1ccc2ccccc2c1 | 4.4 | 0.8 | 11.7 | 98.9*
Nc1nnc(-c2ccccc2)c(-c2ccccc2)n1 | 5.9 | -1.2 | 0.1 | -5.2
CN(C)c1ccc(CNC(=O)C2CCN(S(=O)(=O)c3ccc4c(c3)CCC(=O)N4)CC2)cc1 | 0.1 | 0.5 | -0.9 | 91.3*
